# Compounds with a hit are over-represented: about 12% of the library has one in this group of screens.
# JMJD2A Tudor inh: blocks the human JMJD2A Tudor domain. AlphaScreen JMJD2A-Tudor / H3K4me3 peptide binding. Potency, µM (highest dose often 114 µM), inactives show top-dose activity change, negative = inhibition, usual class: inhibitors. actives 4.4% (n = 390,000); also: % is scaled to controls: 0 for no effect and ±100 for the full control effect; nearly all actives have a fitted effect of over 50% in size
# L3MBTL1 inh: L3MBTL1 (human) inhibition | Potency, µM (titrated, usually from 57.1 µM), inactives show at the top dose activity, negative = inhibition, hits mostly inhibitors | Q9Y468 | actives 0.66% (n = 230,000) | AlphaScreen L3MBTL1–H3K9me1 peptide binding | AID 485360; also: % is scaled to controls: 0 for no effect and ±100 for the full control effect; nearly all actives have a fitted effect of over 60% in size
#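 L3MBTL1 50 nM + b-AHA-H3(1-15)K9me1 75 nM, 30 min RT; compound added, 30 min RT; streptavidin donor/Ni-chelate acceptor beads 10 ug/mL each final, 30 min RT dark; AlphaScreen read.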
# BAZ2B inh: blocks human BAZ2B; Potency, µM (titrated, usually from 114 µM), inactives show at the top dose activity change, negative = inhibition, hits mostly inhibitors; AlphaScreen BAZ2B-H3K14Ac peptide displacement; Q9UIF8; actives 4.4% (n = 360,000); also: % is scaled to controls: 0 for no effect and ±100 for the full control effect; nearly all actives have a fitted effect of over 60% in size
#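 AlphaScreen displacement of biotin-H3(5-23)K14Ac peptide (50 nM final) from BAZ2B (50 nM final) in PBS pH 7.4, 0.01% Tween-20; complex preformed 30 min RT, then compounds (top 110 uM) 30 min RT, beads 20 min dark.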
# Sfp PPTase inh: inhibitors of Bacillus subtilis Sfp phosphopantetheinyl transferase. Q9F4F7. Biochemical Sfp PPTase activity, qHTS. Potency, µM, for inactives: largest response in the series, negative = inhibition, most hits filed as inhibitors. actives 3.5% (n = 310,000). AID 1490;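 also: the enzyme is Sfp with the accession as filed and its product quenches rhodamine fluorescence; 0% = enzyme reaction without inhibitor and -100% = no enzyme wells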
#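 Fluorescence-quenching assay: 15 nM Sfp-PPTase preincubated 15 min at room temperature with compound, then 5 uM rhodamine-CoA and 12.5 uM BHQ-2-labelled YbbR peptide added. Fluorescence (ex 525/em 598 nm) read at start and after 30 min; difference gives rate.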
# G9a block: inhibitors of human histone lysine methyltransferase G9a | Q96KQ7 | G9a H3K9 monomethylation, AlphaScreen, 2 h | Potency, µM (series often up to 102 µM), for inactives: top-dose activity, negative = inhibition, usual class: inhibitors | actives 8.8% (n = 350,000) | AID 504332; also: % is scaled to controls: 0 for no effect and ±100 for the full control effect; nearly all actives have a fitted effect of over 75% in size
# Target sequence (Q96KQ7 913-1193 limits assumed): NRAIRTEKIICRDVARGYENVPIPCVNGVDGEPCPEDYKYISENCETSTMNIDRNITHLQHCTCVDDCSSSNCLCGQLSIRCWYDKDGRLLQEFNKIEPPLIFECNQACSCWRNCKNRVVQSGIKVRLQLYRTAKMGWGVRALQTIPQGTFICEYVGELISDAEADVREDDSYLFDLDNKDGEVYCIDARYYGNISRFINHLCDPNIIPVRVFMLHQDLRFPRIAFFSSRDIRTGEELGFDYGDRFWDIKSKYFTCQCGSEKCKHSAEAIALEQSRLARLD
#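 Signal arises when biotinylated H3K9 peptide, once monomethylated, bridges streptavidin donor and antibody-captured acceptor beads. Enzyme at 20 nM was preincubated 15 min with test compounds; peptide 500 nM and SAM 20 uM then reacted for 2 h.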
# HP1b binding inh: HP1-beta chromodomain-methylated histone interaction inhibition. Potency, µM (titrated, usually from 114 µM), for inactives: at the highest dose activity change, negative = inhibition, usual class: inhibitors. AlphaScreen HP1-beta / biotin-H3K9me3 peptide binding. actives 0.56% (n = 390,000). AID 540317; also: nearly all actives have a fitted effect of over 70% in size
# Target sequence (P83916 whole entry, looked up): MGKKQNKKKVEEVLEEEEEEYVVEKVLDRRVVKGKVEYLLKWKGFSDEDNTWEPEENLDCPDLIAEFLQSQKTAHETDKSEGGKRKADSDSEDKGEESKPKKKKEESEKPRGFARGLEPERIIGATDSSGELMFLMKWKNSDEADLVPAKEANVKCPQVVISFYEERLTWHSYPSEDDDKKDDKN
#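 AlphaScreen: HP1-beta (50 nM) preformed 30 min with biotin-H3(1-18)K9me3 peptide (50 nM) in PBS pH 7.4, 0.01% Tween-20. Compound added for 30 min at RT, then streptavidin donor/nickel chelate acceptor beads (10 ug/mL) for 30 min.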
# * = called active by the depositor; ? = inconclusive; nt = no result shown; ! = a repeat was not active; [ ] = another dose, or the depositor's remark. Calls follow the shape of the dose curve; as a rule, active = well fitted curve in the direction sought with a large enough effect; inconclusive = small, poorly fitted or top-dose-only effect, or another doubt; inactive = no such curve, though single readings can be large; an effect the other way counts as inactive or inconclusive. Potency is read from the fitted curve at half-maximal effect.
SMILES,JMJD2A Tudor inh,L3MBTL1 inh,BAZ2B inh,Sfp PPTase inh,G9a block,HP1b binding inh
COc1ccc(NC(=O)c2ccc3c(SCC(=O)O)c4c(nc3c2)CCCC4)c(OC)c1,?,nt,?,?,50µM*,9%
CC(=O)N(C)C1=C(O)c2ccccc2C(=O)C1=O,-29%,-3%,?,2%,79µM*,11%
CCOC(=O)Cn1c(=O)cc(C)c2ccccc21,13µM*,-3%,-1%,-5%,13%[59 µM],?
CCOc1ccc2nc(N3CCCC(C(=O)Nc4cccc(Cl)c4C)C3)sc2c1 (centres undefined),2%,nt,-17%,nt,-3%[59 µM],45%
Cc1onc(-c2ccccc2)c1C(=O)OCc1nnc(-c2ccccc2)o1,21%,-2%,29%,nt,0%[0.501 µM],47%
COc1ccc(C)cc1-n1c(=O)c2ccccc2c2ccccc2c1=O,-7%,-16%,?,10%,18µM*,28%
COC(=O)N1CCC2(CCCN(C(=O)Nc3ccc(OC)cc3)C2)CC1,nt,nt,nt,12%,-7%[12.7 µM],nt
CC(C)CCn1c(SCCc2ccccc2)nc2c1c(=O)[nH]c(=O)n2C,-19%,nt,2%,-11%,?,-17%
O=C(N/N=C/c1ccoc1)c1ccccc1O,-19%,nt,?,-1%,-5%,3%
CC(C)c1ccccc1-n1c(SCC(=O)c2ccc3c(c2)NC(=O)CO3)nc2ccccc2c1=O,-26%,4%,-11%,6%,40µM*,-3%
Cc1cc(NC(=O)c2cccs2)cc(-c2nc3cc(Cl)ccc3o2)c1O,-11%,nt,-23%,nt,10%[59 µM],23%
Nc1nc2c(ncn2[C@@H]2O[C@H](CO)[C@@H](O)[C@H]2O)c(=O)[nH]1,nt,nt,nt,3%,nt,nt
COCCn1c(C)cc(O)c(C(c2ccc(Cl)cc2)N2CCCCC2)c1=O (centres undefined),-20%,nt,5%,nt,?,25%[57 µM]
Cc1[nH]c(C)c(Cl)c(=O)c1Cl,nt,nt,nt,12%,-7%[2.33 µM],nt
CCOC(=O)N1CCN(c2ccc(O)cc2)CC1,35µM*,nt,8%,?,2.8µM*,-69%
Cc1ccc2c(=O)c(C(=O)c3cccc(Cl)c3)cn(CC(=O)NC3CCCCC3)c2n1,-12%,nt,0%,nt,3%[59 µM],78%
O=C(NCCn1c(-c2ccncc2)nc2ccccc21)[C@H]1CCCN1c1nc(CN2CCCCC2)cs1,-5%,7%,-9%,16%,-2%,49%
O=C(O)C1C2C=CC(CC2)C1C(=O)O (centres undefined),-45%[57.1 µM],nt,50µM*,40µM*,45µM*,79µM*
CC(C)N(C(=O)CSc1nnc(-c2cc3ccccc3cc2O)n1Cc1ccco1)C(C)C,-35%,-12%,-31%,-20%,13µM*,11%
CCOc1cc2c(cc1OCC)C(c1c(F)cccc1Cl)CC(=O)N2 (centres undefined),-20%,nt,-2%,nt,-10%[59 µM],14%
Cc1cc(C)c2nc(C)cc(N/N=C/c3ccc(O)cc3)c2c1,50µM*,-7%,40µM*,?,?,6%
CCCCCCC(=O)NCC(=O)OCC(=O)c1ccccc1,-10%[11.4 µM],3%,9%,10%,25µM*,61%
COc1ccc(C(CC(=O)N2CCCC(C)C2)c2c(OC)cc(OC)c3ccc(=O)oc23)cc1 (centres undefined),-24%,nt,1%,-2%,-15%[59 µM],8%
COC(=O)c1ccccc1NC(=O)C1CCCN(c2nnc(C)c3c(C)n(-c4ccccc4)nc23)C1 (centres undefined),-3%,nt,79µM*,nt,?,41%
NNc1nc2c(F)cccc2s1,89µM*,-17%,50µM*,?,?,?
O=C(NC1CCCCC1)c1ccc(CSc2nc3cccnc3n2Cc2ccc(F)cc2)cc1,-15%,nt,-9%,nt,-26%[59 µM],11%
O=S(=O)(c1cccc(O)c1)N1CCN(S(=O)(=O)c2c(F)cccc2F)CC1,-21%,nt,nt,nt,nt,nt
O=C(CSc1nnc(NC(=O)NC2CCCCC2)s1)Nc1ccccc1F,6%,nt,0%,nt,5%[59 µM],40%
c1ccc(-c2nc(N3CCCC3)nc3ccccc23)cc1,232%[57.1 µM],47%,42%,40µM*,?,337%
COc1ccc(-c2ccc3ncnc(N(C)Cc4csc(C)n4)c3c2)cc1OC,-15%,nt,nt,nt,nt,nt

# Screening data (PubChem)
